For some of these results: Potency and affinity values are given separately.
Assays:
Design in all cases: scale not given: direction of the effect not stated beside the values
[1] = molecular target: Protein translocase subunit SecA (Escherichia coli (strain K12)) (UniProt P10408); assay: Assay to Identify E. coli SecA ATPase Inhibitors; type: functional; conditions: 30 µM
[2] = molecular target: T1, Ubiquitin-activating enzyme e1, putative (Leishmania donovani (strain BPK282A1)) (UniProt E9BSI1); assay: Leishmania donovani Ubiquitin Activating Enzyme (LdE1); type: functional; conditions: 30 µM
T1 sequence (whole entry): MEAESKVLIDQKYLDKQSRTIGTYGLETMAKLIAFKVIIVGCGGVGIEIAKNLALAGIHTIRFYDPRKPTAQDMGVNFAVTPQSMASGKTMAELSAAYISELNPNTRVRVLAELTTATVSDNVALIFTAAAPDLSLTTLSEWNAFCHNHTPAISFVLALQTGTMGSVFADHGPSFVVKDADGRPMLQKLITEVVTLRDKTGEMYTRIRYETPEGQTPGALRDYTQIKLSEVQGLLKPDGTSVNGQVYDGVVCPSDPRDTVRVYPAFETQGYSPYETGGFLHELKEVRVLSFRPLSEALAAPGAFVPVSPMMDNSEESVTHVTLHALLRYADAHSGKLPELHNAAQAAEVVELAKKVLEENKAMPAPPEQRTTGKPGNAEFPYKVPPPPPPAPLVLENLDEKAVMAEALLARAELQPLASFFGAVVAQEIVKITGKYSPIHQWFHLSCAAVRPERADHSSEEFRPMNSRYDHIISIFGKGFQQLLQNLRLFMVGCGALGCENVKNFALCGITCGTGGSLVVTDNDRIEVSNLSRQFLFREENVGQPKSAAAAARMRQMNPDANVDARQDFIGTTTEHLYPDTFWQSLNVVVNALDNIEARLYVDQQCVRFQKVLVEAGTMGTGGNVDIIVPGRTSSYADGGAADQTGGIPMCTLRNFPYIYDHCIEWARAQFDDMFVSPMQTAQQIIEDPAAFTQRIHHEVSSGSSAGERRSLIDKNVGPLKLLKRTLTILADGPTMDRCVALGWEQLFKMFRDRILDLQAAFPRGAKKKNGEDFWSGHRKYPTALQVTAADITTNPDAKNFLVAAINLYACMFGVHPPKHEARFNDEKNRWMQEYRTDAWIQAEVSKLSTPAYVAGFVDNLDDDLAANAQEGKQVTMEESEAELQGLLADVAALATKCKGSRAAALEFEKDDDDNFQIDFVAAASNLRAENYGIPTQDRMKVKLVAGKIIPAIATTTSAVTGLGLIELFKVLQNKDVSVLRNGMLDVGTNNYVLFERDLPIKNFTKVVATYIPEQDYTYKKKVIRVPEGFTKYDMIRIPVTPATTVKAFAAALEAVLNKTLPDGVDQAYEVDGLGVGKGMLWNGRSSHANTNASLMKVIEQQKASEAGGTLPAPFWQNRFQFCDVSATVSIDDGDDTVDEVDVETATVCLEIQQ

[3] = molecular target: AMP-activated protein kinase, AMPK (Homo sapiens) (UniProt P54646+O43741+P54619+Q9UGJ0+Q9Y478+Q13131+Q9UGI9); assay: AMP-dependent Kinase enzyme assay. An in vitro enzyme assay that detects ADP turnover that is directly proportional to AMPK activity. This uses naive AMPK that is activated during the assay with MK-8722; type: functional; conditions: 30 µM
[4] = molecular target: Sialic acid-binding Ig-like lectin 9 (Homo sapiens) (UniProt Q9Y336); assay: Hs-Siglec9 ALPHAscreen SOP 20170721; conditions: 10 µM
Sialic acid-binding Ig-like lectin 9 (Homo sapiens), sequence (Q9Y336 whole entry): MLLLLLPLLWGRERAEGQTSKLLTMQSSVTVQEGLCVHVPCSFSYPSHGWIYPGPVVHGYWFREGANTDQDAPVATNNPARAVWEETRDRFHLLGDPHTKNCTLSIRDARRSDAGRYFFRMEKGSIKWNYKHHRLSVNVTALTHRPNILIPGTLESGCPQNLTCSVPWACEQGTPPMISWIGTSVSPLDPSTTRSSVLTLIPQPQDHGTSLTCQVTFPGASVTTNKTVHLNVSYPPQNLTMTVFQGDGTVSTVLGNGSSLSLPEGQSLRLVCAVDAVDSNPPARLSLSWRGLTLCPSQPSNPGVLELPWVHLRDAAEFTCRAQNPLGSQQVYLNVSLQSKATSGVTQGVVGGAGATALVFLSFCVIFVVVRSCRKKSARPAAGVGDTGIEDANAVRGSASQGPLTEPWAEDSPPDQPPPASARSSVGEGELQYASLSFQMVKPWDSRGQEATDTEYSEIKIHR

Trypanosoma cruzi = assay: Trypanosoma cruzi phosphomannomutase and mannose-1-phosphate guanylyltransferase assay; type: functional; conditions: 10 µM
[5] = molecular target: T2, Arginase-2, mitochondrial (Homo sapiens) (UniProt P78540); assay: in vitro enzyme assay to detect the production of urea directly proportional to the activity of Arginase II; type: functional; conditions: 33.3 µM; further: in the data most compounds retested in dose-response had high values
T2 sequence (whole entry): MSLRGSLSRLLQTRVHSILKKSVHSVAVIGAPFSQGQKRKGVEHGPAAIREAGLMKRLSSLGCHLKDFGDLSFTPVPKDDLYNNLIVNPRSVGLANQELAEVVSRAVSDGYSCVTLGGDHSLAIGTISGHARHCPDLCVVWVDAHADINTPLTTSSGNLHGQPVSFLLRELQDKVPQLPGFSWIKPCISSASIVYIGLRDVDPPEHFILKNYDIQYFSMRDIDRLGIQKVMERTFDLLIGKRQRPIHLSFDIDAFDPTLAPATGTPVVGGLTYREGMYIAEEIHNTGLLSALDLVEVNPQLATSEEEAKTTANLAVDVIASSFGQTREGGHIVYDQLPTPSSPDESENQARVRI

[6] = molecular target: T3, Proteasome subunit beta (Trypanosoma cruzi) (UniProt O96673); assay: Trypanosoma cruzi proteasome chymotrypsin-like activity (TcProtChymo) assay.; further: in the data most compounds retested in dose-response had high values; type: functional; conditions: 9.37 µM
T3 sequence (whole entry): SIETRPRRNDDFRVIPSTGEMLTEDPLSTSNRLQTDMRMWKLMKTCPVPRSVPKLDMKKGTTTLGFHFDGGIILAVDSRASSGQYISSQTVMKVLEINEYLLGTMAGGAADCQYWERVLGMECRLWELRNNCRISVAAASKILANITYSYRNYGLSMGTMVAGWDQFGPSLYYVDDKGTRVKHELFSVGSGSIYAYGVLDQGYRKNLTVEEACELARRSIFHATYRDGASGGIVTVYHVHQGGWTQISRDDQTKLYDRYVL

Homo sapiens = species: Homo sapiens; assay: To identify inhibition of the IFN signalling (Jak-Stat) pathway via expression of an eGFP reporter gene under the control of an IFN-stimulated response element (ISRE) containing MxA promoter.; type: functional; conditions: 30 µM
[7] = molecular target: T4, Tyrosyl-tRNA synthetase, putative (Trypanosoma cruzi (strain CL Brener)) (UniProt Q4DSP6); assay: Trypanosoma cruzi tyrosyl tRNA synthetase (TcYRS) _High Tyrosine SOP; type: functional; conditions: 30 µM; further: in the data most compounds retested in dose-response had high values
T4 sequence (whole entry): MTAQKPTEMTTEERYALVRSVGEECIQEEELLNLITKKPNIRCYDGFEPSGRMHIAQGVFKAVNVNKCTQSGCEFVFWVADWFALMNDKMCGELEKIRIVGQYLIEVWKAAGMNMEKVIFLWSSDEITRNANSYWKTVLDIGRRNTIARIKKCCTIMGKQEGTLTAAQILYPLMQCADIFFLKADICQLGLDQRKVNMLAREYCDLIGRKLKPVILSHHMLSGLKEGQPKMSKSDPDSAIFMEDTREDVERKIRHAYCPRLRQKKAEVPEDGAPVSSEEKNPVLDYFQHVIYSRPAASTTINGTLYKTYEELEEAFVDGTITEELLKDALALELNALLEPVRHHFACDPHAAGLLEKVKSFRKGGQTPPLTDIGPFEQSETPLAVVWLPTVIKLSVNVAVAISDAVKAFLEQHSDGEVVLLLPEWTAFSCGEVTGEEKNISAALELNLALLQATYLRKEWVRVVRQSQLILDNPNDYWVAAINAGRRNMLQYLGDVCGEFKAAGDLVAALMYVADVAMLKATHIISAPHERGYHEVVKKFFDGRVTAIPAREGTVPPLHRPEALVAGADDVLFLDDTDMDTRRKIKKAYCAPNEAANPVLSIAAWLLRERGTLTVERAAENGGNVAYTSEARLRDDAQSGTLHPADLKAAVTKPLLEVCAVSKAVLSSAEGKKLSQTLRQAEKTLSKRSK

[8] = molecular target: T4, Tyrosyl-tRNA synthetase, putative (Trypanosoma cruzi (strain CL Brener)); assay: Trypanosoma cruzi tyrosyl tRNA synthetase (TcYRS) SOP; type: functional; conditions: 30 µM
[9] = molecular target: Chromo domain-containing protein 1 (Saccharomyces cerevisiae (strain ATCC 204508 / S288c) (Baker's yeast)) (UniProt P32657); assay: ScCHD-1 Enzyme Inhibition Assay; type: functional; conditions: 30 µM; further: in the data most compounds retested in dose-response had high values
Chromo domain-containing protein 1 (Saccharomyces cerevisiae (strain ATCC 204508 / S288c) (Baker's yeast)), sequence (P32657 whole entry, the tested form may be a part): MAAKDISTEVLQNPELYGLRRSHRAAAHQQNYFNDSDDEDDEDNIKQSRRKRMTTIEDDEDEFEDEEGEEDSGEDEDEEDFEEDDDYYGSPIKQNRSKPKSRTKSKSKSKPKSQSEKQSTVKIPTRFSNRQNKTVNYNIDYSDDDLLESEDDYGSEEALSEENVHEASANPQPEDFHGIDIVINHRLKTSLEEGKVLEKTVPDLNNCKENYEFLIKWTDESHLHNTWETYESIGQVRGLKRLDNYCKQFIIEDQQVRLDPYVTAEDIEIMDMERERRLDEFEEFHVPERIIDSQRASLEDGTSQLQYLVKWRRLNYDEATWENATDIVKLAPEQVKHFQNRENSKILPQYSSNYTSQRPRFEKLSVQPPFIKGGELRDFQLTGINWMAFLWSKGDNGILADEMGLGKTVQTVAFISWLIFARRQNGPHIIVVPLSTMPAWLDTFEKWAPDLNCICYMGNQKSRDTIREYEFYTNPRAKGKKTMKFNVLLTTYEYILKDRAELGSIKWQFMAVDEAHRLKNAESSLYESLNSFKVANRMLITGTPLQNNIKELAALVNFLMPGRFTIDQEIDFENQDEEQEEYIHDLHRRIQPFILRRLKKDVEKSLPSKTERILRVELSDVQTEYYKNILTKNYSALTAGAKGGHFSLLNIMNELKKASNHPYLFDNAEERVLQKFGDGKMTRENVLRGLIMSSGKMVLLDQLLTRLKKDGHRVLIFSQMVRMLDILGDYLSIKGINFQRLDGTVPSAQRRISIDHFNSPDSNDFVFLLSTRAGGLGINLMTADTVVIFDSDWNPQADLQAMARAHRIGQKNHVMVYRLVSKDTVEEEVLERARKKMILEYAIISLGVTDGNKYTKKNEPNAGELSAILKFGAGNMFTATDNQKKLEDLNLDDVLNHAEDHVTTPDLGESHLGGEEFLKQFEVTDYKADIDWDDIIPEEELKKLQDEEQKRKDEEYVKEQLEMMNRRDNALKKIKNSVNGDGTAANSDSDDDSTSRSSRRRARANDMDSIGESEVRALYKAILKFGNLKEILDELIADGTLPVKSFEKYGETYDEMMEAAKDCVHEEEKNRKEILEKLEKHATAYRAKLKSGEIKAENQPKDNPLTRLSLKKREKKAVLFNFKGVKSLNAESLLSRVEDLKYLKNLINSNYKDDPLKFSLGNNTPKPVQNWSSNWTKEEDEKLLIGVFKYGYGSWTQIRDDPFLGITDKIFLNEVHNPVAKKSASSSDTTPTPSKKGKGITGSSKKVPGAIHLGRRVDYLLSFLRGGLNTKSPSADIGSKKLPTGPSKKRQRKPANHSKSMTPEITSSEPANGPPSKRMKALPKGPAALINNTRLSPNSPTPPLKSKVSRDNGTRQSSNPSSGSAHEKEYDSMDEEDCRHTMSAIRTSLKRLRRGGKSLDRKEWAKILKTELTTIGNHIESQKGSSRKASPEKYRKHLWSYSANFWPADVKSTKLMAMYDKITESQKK

Protein translocase subunit SecA (Escherichia coli (strain K12)), sequence (P10408 whole entry): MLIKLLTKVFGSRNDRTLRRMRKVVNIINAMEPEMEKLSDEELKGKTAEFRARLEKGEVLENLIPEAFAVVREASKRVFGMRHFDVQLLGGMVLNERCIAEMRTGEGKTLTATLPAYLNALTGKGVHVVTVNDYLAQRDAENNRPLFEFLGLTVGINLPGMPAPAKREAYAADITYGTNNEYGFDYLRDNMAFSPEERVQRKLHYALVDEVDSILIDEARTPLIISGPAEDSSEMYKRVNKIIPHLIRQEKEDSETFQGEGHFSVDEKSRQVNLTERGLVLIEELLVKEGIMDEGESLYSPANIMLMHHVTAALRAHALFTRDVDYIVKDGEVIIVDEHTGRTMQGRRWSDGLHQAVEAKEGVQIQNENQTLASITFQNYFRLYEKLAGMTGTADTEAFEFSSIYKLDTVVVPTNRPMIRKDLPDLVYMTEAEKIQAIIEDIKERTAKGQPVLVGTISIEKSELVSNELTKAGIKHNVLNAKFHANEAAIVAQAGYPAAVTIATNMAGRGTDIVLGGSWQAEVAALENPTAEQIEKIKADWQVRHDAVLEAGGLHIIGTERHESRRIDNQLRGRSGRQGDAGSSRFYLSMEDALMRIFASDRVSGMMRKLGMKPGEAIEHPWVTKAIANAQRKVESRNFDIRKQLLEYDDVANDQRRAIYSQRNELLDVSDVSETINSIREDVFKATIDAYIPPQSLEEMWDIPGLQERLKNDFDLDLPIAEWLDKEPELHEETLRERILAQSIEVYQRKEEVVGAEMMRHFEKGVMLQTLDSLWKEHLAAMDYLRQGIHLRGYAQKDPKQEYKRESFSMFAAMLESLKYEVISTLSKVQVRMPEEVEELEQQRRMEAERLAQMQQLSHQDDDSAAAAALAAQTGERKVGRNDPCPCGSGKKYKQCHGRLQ

SMILES | Percent Effect [1] | Percent Effect [2] | Percent Effect [3] | Percent Effect [4] | Percent Effect (Trypanosoma cruzi) | Percent Effect [5] | Percent Effect [6] | Percent Effect (Homo sapiens) | Percent Effect [7] | Percent Effect [8] | Percent Effect [9]
Cc1n[nH]c(C2CN(C(=O)CCc3ccco3)CCO2)n1 (stereo unspecified) | -1.8% | 7.89% | 9.83% | -2.52% | 3.6% | 3.55% | 21% | 21.1% | 2.13% | 7.79% | -3.66%
CNC(=O)c1cc2c(nc1N(C)C)CCN(S(=O)(=O)CC(C)C)CC2 | -2.25% | 5.2% | 7.84% | 6.98% | -2.27% | -5.81% | 3.83% | -12.4% | -9.52% | 1.28% | -2.31%
O=C(NCc1cnc2n1CCN(c1ncc(F)cn1)CC2)C1CCC1 | -3.67% | 0% | 0.174% | 23.6% | 2.83% | 1.24% | -0.772% | -4.55% | 4.3% | 3.7% | 0.0919%
CCc1nccn1C1CCCN(C(=O)c2cn3cccnc3n2)C1 (stereo unspecified) | -1.83% | 2.7% | -8.93% | 1.79% | -2.17% | 2.81% | -3.96% | -7.1% | 1.48% | -1.24% | 1.22%
Cc1cc(-c2cnn(CCNC(=O)c3cccnc3)c2C2CC2)on1 | -4.86% | 4.05% | 7.97% | 2.6% | -0.395% | -3.48% | -1.09% | 7.9% | 5.38% | 9.09% | 1.21%
O=C(NC1CC1)c1cc(NC(=O)N2CCCC(O)C2)ccc1Cl (stereo unspecified) | -1.73% | 11% | 1.28% | 3.66% | -5.36% | 1.6% | 16.4% | -0.927% | 6.25% | 13.6% | 1.44%
Cc1cc(N2CCN(CCO)CC2)nc(-c2ccncc2)n1 | -0.472% | 5.26% | 0.962% | -2.69% | -0.876% | -8.28% | 21.6% | -0.921% | 7.45% | 7.79% | -4.96%
CCc1noc(C2CCN(C(=O)CCn3nc(C)cc3C)CC2)n1 | -4.24% | 18.2% | 0.146% | 12.9% | 8.55% | -5.52% | 14.8% | -6.48% | 8.6% | 16.1% | -7.88%
O=C(COC[C@H]1CC[C@H]2[C@H](CCN2c2ncccn2)O1)N1CCCC1 | -2.35% | 24.7% | -1.6% | 1.45% | 0% | -1.2% | 7.62% | 13.1% | 5.21% | 13.6% | -1.93%
CCc1nccn1C1CCCN(C(=O)c2ccc3c(c2)OCO3)C1 (stereo unspecified) | -3.94% | -2.6% | 8.35% | -3.25% | -3.93% | -3.2% | 1.01% | 25.9% | -1.94% | -4.88% | -7.3%
COCCN1CCC2(CC1)CN(C(=O)N(C)C)c1ccc(C)cc12 | -5.7% | 5.41% | -1.76% | -3.94% | -3.62% | 2.23% | 6.83% | 12.1% | 0% | 5.13% | 0.0767%
